The results in this text go back to PubChem BioAssay (NCI).

Test systems include SK-MEL-2 melanoma; EKVX NSCLC; SN12C renal; UO-31 renal; TK-10 renal; ACHN renal; CAKI-1 renal; A498 renal; CCRF-CEM leukemia; MOLT-4 leukemia.
What all share (experiment): NCI-60 one-dose screen, 48 h (100 = growth as untreated, 0 = no growth, -100 = all killed)
Holding throughout (conditions): 10 µM unless noted

SMILES strings stand for the structures. This is part of a sample that, as a whole, favours compounds with a hit. Of some 83,000 tested, about 20% had one in any assay.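 The test compound was applied at a single concentration to cells in 96-well plates for 48 hours, and percent growth was recorded.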 Unmarked numbers belong to inactive results. The source made the active and inactive calls. The calls were made as follows: active = growth percent below 10; inactive = the rest.

Consider `O=S(=O)(CC(O)(c1ccccc1)c1ccccc1)CC(O)(c1ccccc1)c1ccccc1`, for which the growth in the assay with SK-MEL-2 melanoma is 109%; in the assay on EKVX NSCLC, 73.8%; in the assay with SN12C renal, 90.1%; with UO-31 renal it was 92.9%; with TK-10 renal it was 107%; in the assay on ACHN renal, 78.1%. Also, the growth in the assay with CAKI-1 renal was 66.9%; with A498 renal, 98.7%; in the assay on CCRF-CEM leukemia, 64.8%; in the assay on MOLT-4 leukemia it was 96.7%.
On to `Brc1cccc(-c2cc(-c3ccc4c(c3)OCCCO4)[nH]n2)c1`, for which the growth is 46.1% [25 µM] with SK-MEL-2 melanoma; 54.7% [25 µM] in the assay with EKVX NSCLC; 62.7% [25 µM] with SN12C renal; 60.1% [25 µM] in the assay with UO-31 renal; 71.1% [25 µM] in the assay with TK-10 renal; 75.8% [25 µM] in the assay on ACHN renal. Further, the growth in the assay with CAKI-1 renal is 39.6% [25 µM]; with A498 renal it was 70% [25 µM]; in the assay with CCRF-CEM leukemia it was 57.5% [25 µM]; with MOLT-4 leukemia it was 56.8% [25 µM].
Consider `COc1cccc(-c2nc3sccn3c2-c2ccnc(NCCCNS(=O)(=O)c3ccc(F)cc3)c2)c1`, for which the growth in the assay with SK-MEL-2 melanoma was 21.2%; with EKVX NSCLC, 36.5%; with SN12C renal, 29.9%; in the assay on UO-31 renal, 6.81% (active); in the assay on TK-10 renal, 80.4%; in the assay with ACHN renal, 22.6%. The growth in the assay with CAKI-1 renal is 23.9%; in the assay on A498 renal, 48.7%; with CCRF-CEM leukemia it was 10.6%; with MOLT-4 leukemia, 10.9%.
For `CCCCCCCCCCCC(=O)NCCC[N+](C)(C)CC(=O)[O-]`, the growth in the assay with SK-MEL-2 melanoma was 96.3%; with EKVX NSCLC, 103%; in the assay on SN12C renal, 103%; with UO-31 renal it was 97.6%; in the assay on TK-10 renal, 76.6%; in the assay with ACHN renal, 109%. Moreover, the growth is 95.8% with CAKI-1 renal, 91% in the assay on A498 renal, 89.5% in the assay on CCRF-CEM leukemia and 78.6% in the assay on MOLT-4 leukemia.
For `Cn1c(=O)cc(NC(=O)CN2CCN(c3cc4c(cc3F)c(=O)c(C(=O)O)cn4C3CC3)CC2)[nH]c1=O`, the growth in the assay on SK-MEL-2 melanoma was 107%; with EKVX NSCLC it was 92.9%; in the assay on SN12C renal it was 97.4%; in the assay with UO-31 renal it was 88.7%; in the assay with TK-10 renal, 105%; in the assay with ACHN renal it was 99.9%. Also, the growth was 88.2% in the assay on CAKI-1 renal, 102% in the assay with A498 renal, 103% with CCRF-CEM leukemia and 107% in the assay on MOLT-4 leukemia.
As for `NC1=C(/C(N)=N/O)C(c2ccccc2)c2ccc3ccccc3c2O1` (stereo not given), the growth with SK-MEL-2 melanoma was 44.7%; in the assay with EKVX NSCLC, 29.1%; in the assay with SN12C renal, 24.2%; in the assay with UO-31 renal, 38.6%; in the assay on TK-10 renal it was 74.4%; in the assay with ACHN renal it was 28.2%. For the same compound, the growth in the assay on CAKI-1 renal was 26%; with A498 renal it was -8.95% (active); in the assay on CCRF-CEM leukemia, 14.4%; in the assay on MOLT-4 leukemia, 27.2%.
Take `COc1ccc(-c2ccc(-c3ccc(C(=N)N)cn3)s2)cc1OC`: the growth is 109% in the assay with SK-MEL-2 melanoma; 89.1% with EKVX NSCLC; 90.6% in the assay with SN12C renal; 85.7% with UO-31 renal; 128% with TK-10 renal; 93.8% in the assay on ACHN renal. The growth with CAKI-1 renal is 110%; in the assay on A498 renal, 78.5%; in the assay with CCRF-CEM leukemia it was 97.6%; in the assay on MOLT-4 leukemia, 72.2%.
Regarding `CCCCN(CCCC)C(=O)CC`, the growth in the assay on SK-MEL-2 melanoma is 112%; in the assay on EKVX NSCLC it was 105%; with SN12C renal, 109%; in the assay with UO-31 renal, 99.5%; with TK-10 renal, 114%; in the assay on ACHN renal it was 112%. Besides, the growth in the assay on CAKI-1 renal is 109%; with A498 renal, 97.7%; in the assay with CCRF-CEM leukemia it was 96.8%; with MOLT-4 leukemia, 97.8%.
With `CCC(=O)Oc1ccc(/C(=C(/C)Cc2cccc(OC)c2)c2ccc(OCCN(C)C)cc2)cc1`, the growth in the assay on SK-MEL-2 melanoma was 100%; with EKVX NSCLC, 94.4%; in the assay on SN12C renal, 85.9%; with UO-31 renal, 67.4%; with TK-10 renal it was 99.4%; in the assay with ACHN renal, 99.5%. Moreover, the growth with CAKI-1 renal is 91.3%; in the assay with A498 renal, 84.4%; with CCRF-CEM leukemia, 42.8%; in the assay on MOLT-4 leukemia, 68.4%.
With `CC(C)(C)n1cc(-c2ccnc(NCCCNS(=O)(=O)c3ccc(F)cc3)c2)c(-c2cccc(O)c2)n1`, the growth was 52.2% in the assay with SK-MEL-2 melanoma; 49.8% with EKVX NSCLC; 53.4% with SN12C renal; 59.4% in the assay with UO-31 renal; 97.6% with TK-10 renal; 38.2% in the assay with ACHN renal. Moreover, the growth with CAKI-1 renal was 55%; in the assay on A498 renal it was 59%; with CCRF-CEM leukemia, 35.7%; with MOLT-4 leukemia, 34.2%.
For the compound `O=C(NCCNc1nccc(-n2ccc3cccnc32)n1)c1ccc(C(F)(F)F)cc1`, the growth with SK-MEL-2 melanoma was 108%; with EKVX NSCLC it was 94.2%; with SN12C renal it was 98.7%; in the assay on UO-31 renal, 84%; in the assay on TK-10 renal it was 134%; in the assay on ACHN renal, 97.6%. Moreover, the growth is 87.6% with CAKI-1 renal, 108% in the assay with A498 renal, 101% in the assay with CCRF-CEM leukemia and 104% in the assay on MOLT-4 leukemia.
Consider `O=[N+]([O-])c1ccc(C(c2ccccc2)c2ccccc2)cc1`, for which the growth in the assay on SK-MEL-2 melanoma is 110%; with EKVX NSCLC, 94.8%; in the assay on SN12C renal, 92%; with UO-31 renal it was 80.4%; in the assay on TK-10 renal it was 96.4%; in the assay with ACHN renal, 90.3%. Besides, the growth in the assay on CAKI-1 renal is 83.1%; in the assay on A498 renal it was 91.3%; in the assay on CCRF-CEM leukemia, 97.8%; with MOLT-4 leukemia, 95.2%.
In the case of `C=C[C@@H]1C[C@@H]2Cc3c(C)cc(C)cc3N1O2`, the growth with SK-MEL-2 melanoma was 110%; with EKVX NSCLC it was 81.6%; in the assay on SN12C renal, 101%; in the assay on UO-31 renal, 101%; with TK-10 renal it was 92.7%; in the assay on ACHN renal, 101%. Besides, the growth was 92.3% in the assay with CAKI-1 renal, 95.1% with A498 renal, -61.1% (active) in the assay with CCRF-CEM leukemia and -50.7% (active) in the assay with MOLT-4 leukemia.
As to `COc1cc(-c2nn(C(=O)NS(=O)(=O)c3ccccc3)cc2-c2ccncc2)ccc1Cl`, the growth in the assay on SK-MEL-2 melanoma was 94.8%; in the assay with EKVX NSCLC it was 56.1%; in the assay on SN12C renal, 82.4%; in the assay on UO-31 renal, 69.7%; in the assay with TK-10 renal, 83%; in the assay with ACHN renal, 80.3%. Besides, the growth in the assay with CAKI-1 renal was 84.8%; with A498 renal it was 60.3%; with CCRF-CEM leukemia, 92.8%; in the assay with MOLT-4 leukemia, 83.9%.
